Data: PubChem BioAssay AID463190 (Sanford-Burnham Center for Chemical Genomics, 2010)
The whole screen tested about 330,000 compounds, of which about 7,300 (2.2%) were called active. Only a selection was taken, and actives are over-represented in it overall. A number with no mark means an inactive call.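 Rule for the calls: active = inhibition of at least 40%; inactive = the rest.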

test: growth inhibition of tim10-1 ts yeast – luminescence, uHTS, primary screen (AID 463190);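 note: mutant grown at 25 °C; 0% = DMSO wells with yeast and 100% = wells holding no yeast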; conditions: S. cerevisiae tim10-1 ts strain growth, BacTiter-Glo, 24 h; at 20 µM; stronger effect = higher value

| SMILES | inhibition |
| --- | --- |
| CCCc1[nH]nc2c1C(c1ccc(OC(=O)c3ccco3)cc1)C(C#N)=C(N)O2 (stereo unspecified) | 8.03% |
| O=C(NCCCN1CCOCC1)c1ccc(N2CCCC2)c([N+](=O)[O-])c1 | -9.34% |
| CCCCn1ccnc1C(=O)c1cccc(S(=O)(=O)N2c3ccccc3CC2C)c1 (stereo unspecified) | 29.3% |
| S=C(NCc1ccc(Cl)cc1)NC12CC3CC(CC(C3)C1)C2 | 51.4% (active) |
| CC1CCCCC1NC(=O)COc1ccc(C#N)cc1 (stereo unspecified) | -1.06% |
| COc1ccc(-n2c(SCC(=O)OC(C)C)nnc2-c2ccccn2)cc1 | 34.2% |
| O=[N+]([O-])c1ccc(S(=O)(=O)Nc2cccc(-c3ccc(N4CCCC4)nn3)c2)cc1 | 11.6% |
| CCC1CCCCN1CCCNC(=O)c1cc2c(Cl)nc3ccccc3c2s1 (stereo unspecified) | 32.7% |
| CCC1(CC)NC(=O)N(Cc2nc3ccccc3s2)C1=O | 9.64% |
| CCOC(=O)C1=C(C)N=c2s/c(=C\C(=O)OC)c(=O)n2C1c1ccc(OC)cc1 (stereo unspecified) | 42.2% (active) |
| COc1ccccc1Cn1c(C)nnc1-c1cnn(C)c1N | 9.92% |
| CCCCCCCCn1c2c(c(=N)c3c1CCC3)CCCC2 | 49.1% (active) |
| O=C(/C=C/c1ccc(Cl)c([N+](=O)[O-])c1)c1ccc(O)cc1 | 41.3% (active) |
| Cc1ccc(S(=O)(=O)N(C)C)cc1NC(=O)c1ccc(-n2cncn2)c([N+](=O)[O-])c1 | -0.831% |
| CNC(=O)/C(C#N)=C/c1c(F)cccc1Cl | 55.4% (active) |
| COc1ccccc1N1CC(C(=O)Nc2ccc(S(=O)(=O)N3CCOCC3)cc2)CC1=O (stereo unspecified) | 4.85% |
| O=S(=O)(c1ccc(F)cc1)N1CCN(C(=S)NC2CCCC2)CC1 | 16% |
| Cc1cc(C)n(S(=O)(=O)c2cccc([N+](=O)[O-])c2)n1 | 12.8% |
| O=C(NCc1ccccc1Cl)c1csc2c1CCCCC2 | 12.3% |
| CSC(=S)N/N=C/c1c[nH]c2ccccc12 | 54.2% (active) |
| COc1ccc2nc(N3CCN(C(=O)c4ccc([N+](=O)[O-])o4)CC3)sc2c1 | 42.2% (active) |

| SMILES | inhibition |
| --- | --- |
| CCOC(=O)c1ccc(N2C(=O)CC(N3CCN(C(=O)c4ccccc4)CC3)C2=O)cc1 (stereo unspecified) | 20% |
| Cc1cc(C)cc(OCC(=O)NCc2cc(C)nc3ccccc23)c1 | 20.5% |
| O=c1cccc(-c2ccc(Br)cc2)o1 | 4.04% |
| O=C(CSc1cccc2cccnc12)N/N=C/c1cccnc1 | 51.7% (active) |
| COC(=O)c1ccccc1NC(=O)CN(Cc1ccc(Cl)cc1)S(C)(=O)=O | 10.7% |
| CC(C)CNS(=O)(=O)c1ccc(CCC(=O)NCc2ccc(Cl)cc2)cc1 | 8.22% |
| O=C(O)c1cccnc1Sc1ncnc2sc3c(c12)CCC3 | -4.59% |
| Cc1ccc(CNC(=O)C2(C(F)(F)F)C/C(=C\Cc3ccccc3)CCCO2)o1 (stereo unspecified) | 29.8% |
| Fc1ccccc1/C=N/n1c(-c2cccnc2)n[nH]c1=S | -14.4% |
| C(=N\N1CCN(c2ccccn2)CC1)/C1=C(N2CCOCC2)C(=C/c2ccccc2)/CC1 | 34.3% |
| O=C(NCc1ccco1)c1cccn2c(=O)c3c4c(sc3nc12)CCCC4 | 41.6% (active) |
| Clc1ccc(Cl)c(Oc2ccc(Oc3nc(Cl)ccc3Cl)cc2)n1 | 9.8% |
| COc1ccc(C2=NO[C@@H]3C(=O)N(Cc4ccccc4)C(=O)[C@H]23)cc1OC | 14.3% |
| Cc1c(C(=O)Nc2cccc(Cl)c2)cn2c(nc3ccccc32)c1C#N | 10.2% |
| CCOC(=O)C1=C(C)NC(C)=C(C(=O)OCC)C1C1=COCCO1 | 4.91% |
| O=C(Cn1c(NCCO)nc2ccccc21)c1ccc(Cl)cc1Cl | 1.93% |
| CNS(=O)(=O)c1cccc(C(=O)OCCCC(=O)c2ccccc2)c1 | 3.9% |
| O=C(Oc1ccc(-c2nc(-c3ccccn3)no2)cc1)c1ccccc1 | 51.2% (active) |
| O=C(Nc1ccccc1)c1ccc2c(c1)OCCCO2 | 5.55% |
| COCCNC(=O)CSc1nc2c(n1-c1ccccc1)CCCC2 | 12% |
| O=C1Nc2ccc(Br)cc2/C1=N/N=C/C1=C(N2CCOCC2)C(=C\c2ccccc2)/CC1 | 45.5% (active) |

| SMILES | inhibition |
| --- | --- |
| N/C(=N\OC(=O)N1c2ccccc2Sc2ccccc21)c1ccc(Br)cc1 | 8.49% |
| COc1cc(N2C(=O)CSC2=S)cc(OC)c1OC | -10% |
| CC(=O)/C(=N\Nc1ccc(Cl)cc1Cl)Sc1cccc2cccnc12 | 53.2% (active) |
| CCOc1ccc(CN2CCN(Cc3ccon3)CC2CCO)cc1 (stereo unspecified) | 9.62% |
| O=C(COC(=O)c1ccc(S(=O)(=O)N2CCc3ccccc3C2)cc1)NC(=O)NCc1ccco1 | 0.504% |
| Cc1csc(NC(=O)C2=COCCO2)n1 | 6.44% |
| COC(=O)[C@H](C(C)C)n1c(C)c(C(C)=O)c(C(C)=O)c1C | 0.67% |
| CCOC(=O)c1ccc(NC(=O)CS(=O)(=O)c2cn(CC)c3ccccc23)cc1 | 14.8% |
| Cc1cccc(NC(=O)c2ccc([N+](=O)[O-])o2)c1 | 58% (active) |
| C/C=C/C=C/C(=O)OCC(=O)Nc1ccc(Cl)cc1 | 15.8% |
| CC1=C(C(N)=O)C(c2ccc3c(c2)OCO3)n2nc(-c3cccc(C)c3)nc2N1 (stereo unspecified) | 0.453% |
| CCCCn1c(CCCNC(=O)CC)nc2ccccc21 | 0.782% |
| O=C(COc1cccc(F)c1)Oc1ccc(C(=O)c2ccccc2)cc1 | -0.003% |
| CC(=O)Nc1nc(C)c(Cc2ccccc2)c(=O)[nH]1 | 13.2% |
| CCOc1ccc2ccccc2c1/C=N/NC(=O)c1c(C)cc(C)[nH]c1=O | 2.15% |
| Cc1ccc(-c2csc(-c3cc(C)on3)n2)cc1 | 11.2% |
| CCOc1ccc(NC(=O)N(CCC(C)C)C(C)c2ccco2)cc1 (stereo unspecified) | 15.1% |
| OC1CN=C2Sc3ccccc3N2C1 (stereo unspecified) | 10.5% |
| CC1CCN(S(=O)(=O)c2ccc3c(ccn3CC(=O)O)c2)CC1 | 6.77% |
